From PubChem
Pf growth 48h: inhibits P. falciparum growth in the first generation, 48 h; P. falciparum luciferase growth in erythrocytes, 48 h; Potency, µM (highest dose often 28.7 µM), for inactives: at the highest dose activity change, negative = inhibition, usual class: inhibitors; 5.9% of 310,000 active; AID 504832; further: potency means the concentration at half of the fitted maximal effect; on the % scale 0 is the no-effect control and ±100 the full control effect
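Compounds are pin-transferred into medium, infected erythrocytes (2% hematocrit, 0.1% parasitemia final) are added, and plates sit one parasite generation at 37 C in 5% CO2. Detection reagent is then added and luminescence measured.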
Shiga toxin inh: inhibitors of Shiga toxin in Vero cells; Vero cells, Shiga toxin protein synthesis inhibition reporter; inhibition, % at 38.7 µM; 9.2% of 290,000 active; AID 2315; in the data active means inhibition mostly above about 28%, no sharp cut-off; inactive means mostly below about 43%; further: 0% is about no effect
Cycloheximide cs: affects cycloheximide protein synthesis inhibition readout, counter-screen. cell reporter, cycloheximide protein synthesis inhibition counterscreen. max response, %. 12% of 300,000 active; in the data active means max response mostly above about 13%, no sharp cut-off; inactive means mostly below about 14%; further: read at 38.3 µM for the half of the compounds with a filed dose; 0% is about no effect
HCMV inh: inhibitors of human cytomegalovirus; 4.5% of 410,000 active; AID 1259415; activity change, negative = inhibition, % at 57.5 µM; HFF cells, HCMV-luciferase reporter, 72 h; stronger effect = lower value; in the data active means activity change below about -60%; inconclusive means no clear call, values can overlap the other calls; inactive means above about -39%; further: on the % scale 0 is the no-effect control and ±100 the full control effect
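Compounds were evaluated in HFFs infected with an HCMV luciferase reporter virus (MOI 1 PFU/cell). Luciferase in lysates collected 72 h post infection served as the replication measure.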
Pf growth 96h: inhibits malaria parasite growth, 96 h; P. falciparum luciferase reporter growth, 96 h; Potency, µM (doses to about 28.7 µM), inactives show top-dose activity change, negative = inhibition, most hits filed as inhibitors; 6.9% of 320,000 active; AID 504834; further: potency means the concentration at half of the fitted maximal effect; on the % scale 0 is the no-effect control and ±100 the full control effect
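Readout is luminescence from an integrated firefly luciferase in P. falciparum. Red cells, 2% hematocrit and 0.05% parasitemia final, were cultured with compound through two parasite generations (96 hours) at 37 C, 5% CO2.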
* = called active by the depositor. Compounds with a hit are over-represented: about 20% of the library has one in this group of screens. Unless noted, the call rests on the fitted dose curve; in most records, active means well fitted inhibition curve with a large enough effect; inconclusive means small, poorly fitted or top-dose-only effect, or another doubt; inactive means no such curve, though single readings can be large or run the other way.

How did CCn1c(COc2ccc(=O)n(-c3ccccc3)n2)nnc1SCc1ccccc1C do in these assays?
Pf growth 48h: inconclusive; Shiga toxin inh: -2.6; Cycloheximide cs: 7.2; HCMV inh: -64.9*; Pf growth 96h: inconclusive

What do the screens show for `CCOc1cc(C#N)ccc1OCC(=O)N1CCN(C(=O)c2cccs2)CC1`?
Pf growth 48h: inconclusive; HCMV inh: -23.3; Pf growth 96h: -30.3%

What do the screens show for `COc1ccc2c(c1)C(=O)C(=O)N2CCS(=O)(=O)c1ccccc1`?
Pf growth 48h: -9.7%; Shiga toxin inh: 6.2; Cycloheximide cs: 2.5; HCMV inh: inconclusive; Pf growth 96h: inconclusive

Results for CCOc1ccccc1N1CCN(C(=O)c2cc(S(=O)(=O)N3CCCCC3)ccc2C)CC1 ?
Pf growth 48h: inconclusive; HCMV inh: 0.0; Pf growth 96h: inconclusive

Results for COc1cccc(C(=O)N/N=C/c2cn[nH]c2-c2ccc(OC)cc2OC)c1 ?
Pf growth 48h: 20.3%; Shiga toxin inh: 13.4; Cycloheximide cs: 17.1*; HCMV inh: 24.1; Pf growth 96h: 0.0%

Results for CN(C)CCN(Cc1ccccc1)S(=O)(=O)c1ccc(-c2cc(C(F)(F)F)on2)s1 ?
HCMV inh: -100.0*

What do the screens show for `Cc1ccc(C)n1C1C(=O)N(Cc2ccc(C(C)C)cc2)c2ccc(OC(F)(F)F)cc21` (stereo not given)?
HCMV inh: -27.2

How did O=C1OC(Nc2nc3ccccc3s2)c2ccccc21 (stereo not given) do in these assays?
Pf growth 48h: -0.9%; Shiga toxin inh: 21.6; Cycloheximide cs: 10.3; HCMV inh: 65.4; Pf growth 96h: 2.1%

How did Cc1c(C)n(C)c2ccc(C(=O)N3CCN(c4ccccn4)CC3)cc12 do in these assays?
Pf growth 48h: 10.4µM*; Shiga toxin inh: 22.4; Cycloheximide cs: -4.1; HCMV inh: 11.0; Pf growth 96h: 6.8%

How did CC[N+]1(C)CCC(=C2c3ccccc3CC(=O)c3sccc32)CC1 (stereo not given) do in these assays?
Pf growth 48h: inconclusive; Shiga toxin inh: -7.6; Cycloheximide cs: -3.3; HCMV inh: -23.3; Pf growth 96h: 11.7µM*

How did CC12CCC(C(N)C1=O)C2(C)C (stereo not given) do in these assays?
HCMV inh: -24.4

Results for O=C(CCc1nc2ccccc2s1)N1CCN(S(=O)(=O)c2cccs2)CC1 ?
Pf growth 48h: inconclusive; Shiga toxin inh: 39.0; Cycloheximide cs: 12.2; HCMV inh: -1.3; Pf growth 96h: 13.1µM*

What do the screens show for `C=CCn1c(SCC(=O)Nc2cccc(S(N)(=O)=O)c2)nnc1C1CCCCC1`?
Pf growth 48h: -2.8%; HCMV inh: -18.7; Pf growth 96h: -15.6%

What do the screens show for `O=C(c1ccc2ccccc2c1)C1CCCN(C(=O)c2cccnc2)C1` (stereo not given)?
Pf growth 48h: 3.9%; Shiga toxin inh: -0.3; Cycloheximide cs: 14.3; HCMV inh: -12.2; Pf growth 96h: -7.6%

How did Cc1nc(C(=O)NC2CC2)sc1C1(C)CC(c2ccccc2)=NO1 (stereo not given) do in these assays?
Pf growth 48h: -11.0%; Shiga toxin inh: 20.5; Cycloheximide cs: 17.8*; HCMV inh: 8.4; Pf growth 96h: -4.3%

How did Brc1ccc(OCc2ccccc2)c(CNCc2ccncc2)c1 do in these assays?
Pf growth 48h: 9.28µM*; Shiga toxin inh: -9.0; Cycloheximide cs: 2.2; HCMV inh: -29.1; Pf growth 96h: 0.415µM*

How did CCOC(=O)c1cnc2ccc(OC(F)(F)F)cc2c1Nc1ccccc1C(=O)O do in these assays?
HCMV inh: -6.0

What do the screens show for `NC(=O)C1CCN(Cc2nc3cc(Cl)ccc3c(=O)[nH]2)CC1`?
Pf growth 48h: 3.2%; Shiga toxin inh: -24.5; Cycloheximide cs: -5.2; HCMV inh: -12.7

How did CC1(C(=O)Nc2ccc3c(c2)OCCO3)CN(S(C)(=O)=O)CC(=O)N1Cc1cccs1 (stereo not given) do in these assays?
HCMV inh: 0.4

Results for CSC1=C(C#N)C(c2ccccc2Cl)C2=C(N1)c1ccccc1C2=O (stereo not given) ?
Pf growth 48h: -13.4%; Shiga toxin inh: 15.0; Cycloheximide cs: -2.2; HCMV inh: -30.1; Pf growth 96h: inconclusive

How did O=C(Nc1nc(-c2ccc3ccccc3c2)cs1)C1CCN(S(=O)(=O)c2cccs2)CC1 do in these assays?
Pf growth 48h: inconclusive; Shiga toxin inh: -1.4; Cycloheximide cs: -3.0; HCMV inh: -74.7*; Pf growth 96h: inconclusive

Results for Cc1cc(C(=O)NCc2cccs2)ccc1[N+](=O)[O-] ?
Pf growth 48h: 71.7%; Shiga toxin inh: 6.6; Cycloheximide cs: 13.8*; HCMV inh: -18.3; Pf growth 96h: -5.1%
